The text below walks through data of PubChem BioAssay.

Potency and affinity values are given separately. Records with an inconclusive call do not appear. A number with no mark means an inactive call. No rule for the calls is given here.

A short description of this experiment: general cell-killing toxicity readout – plate reader, dry powder samples, cytotoxicity control for PAX8 inhibitor project, dose response (AID 743021). Conditions: cell line, non-specific cytotoxicity counter-screen; series mostly up to 35 µM; activity change, negative = cytotoxicity: at the top concentration. (In general: The purpose of a counterscreen is to sort out artefacts and off-target activity.)
For `COC1C(CO)OC(n2c3c(Cl)cccc3c3c4c(c5c6cccc(Cl)c6[nH]c5c32)C(=O)NC4=O)C(O)C1O` (stereo not given), the “activity change, negative = cytotoxicity” value was 3.92%.
To `CCSc1nsc(NC(=O)Nc2cccc(F)c2)n1` belongs -6.8%; to `COc1ccc(C(=O)CCS(=O)(=O)c2ccc(C)cc2)cc1OC`, 4.06%; to `O=S(=O)(Nc1cc(Sc2ncn[nH]2)c(O)c2ccccc12)c1ccccc1`, -25.1%.
`COc1cc(C2C3=C(COC3=O)OC(C)(C)Oc3cc4c(cc32)OCO4)cc(OC)c1OC` (stereo not given): the “activity change, negative = cytotoxicity” value was 0.86%.
For the molecule `CCC(=O)N1CCN(c2ccc(NC(=O)c3ccc([N+](=O)[O-])o3)cc2)CC1`, the “activity change, negative = cytotoxicity” value is 49.5%.
The figure for `COc1cc(C(=O)NCC(c2cccs2)N2CCOCC2)ccc1OCc1ccc(Cl)cc1` (stereo not given) is -14.6%.
The figure for `COc1ccc(CC2C(=O)NC(C)C(=O)N(C)C3Cc4ccc(cc4)Oc4cc(ccc4O)CC(C(=O)NC(C)C(=O)NC(C)C(=O)N2C)N(C)C3=O)cc1` (stereo not given) is 39%; for `COC(=O)[C@]12CCCCC=C1N(Cc1cccc3ccccc13)C(=O)[C@H](CC(=O)N1CCN(C(=O)c3ccco3)CC1)C2` it is 23.6%.
As to `Cc1ccc(S(=O)(=O)NCc2ccc(C(=O)N3CCN(c4ccc([N+](=O)[O-])cc4)CC3)cc2)cc1`, the “activity change, negative = cytotoxicity” value is 0.734%.
To `O=C(COC(=O)c1ccco1)Nc1cccc(S(=O)(=O)N2CCOCC2)c1` belongs -1.07%; to `O=C1[C@@H]2Cc3c([nH]c4ccccc34)C(c3cccc(Br)c3)N2C(=O)CN1C1CCN(Cc2ccccc2)CC1` (stereo not given in full), -16.5%; to `Cc1ccc(S(=O)(=O)N(C)C[C@H]2Oc3c(NC(=O)Nc4cccc5ccccc45)cccc3C(=O)N([C@@H](C)CO)C[C@@H]2C)cc1`, 48.2%.
To `N#Cc1nc(NCC(F)F)nc(Nc2cc(F)cc(F)c2)n1` belongs 40%; to `Cn1nnnc1Sc1ncnc2scc(-c3ccc[nH]3)c12`, 34%.
To `CCCOc1ccc2[nH]c(C(=O)N/N=C/c3cc(OC)c(OC)c(OC)c3)cc2c1` belongs -7.54%; to `Oc1ccc(C[C@H]2CNC(=S)N2CC2CCCN2C[C@H](Cc2ccc(O)cc2)N2C[C@H](Cc3ccc(O)cc3)N(CC3CCCCC3)C2=S)cc1` (stereo not given in full), 58.4%.
As for `O=C(Nc1ccc(Cl)cc1)/C(=C/c1cccc(O)c1)c1nc2ccccc2s1`, the “activity change, negative = cytotoxicity” value is 21.4%.
Take `C=C1C(=O)[C@]23C[C@H]1CC[C@H]2[C@]1(C)[C@@H](OC(C)=O)CC[C@@](C)(C(=O)O)[C@H]1C[C@@H]3O`: the “activity change, negative = cytotoxicity” value is -32%.
For the molecule `COc1cccc2c1C(=O)c1c(O)c3c(c(O)c1C2=O)CC(O)(C(C)=NNC(=O)c1ccc(Cl)c(Cl)c1)CC3OC1CC(N)C(O)C(C)O1` (stereo not given), the “activity change, negative = cytotoxicity” value is -3.99%.
For the molecule `O=C(NC(Nc1nc2ccc([N+](=O)[O-])cc2s1)(C(F)(F)F)C(F)(F)F)c1cccnc1`, the “activity change, negative = cytotoxicity” value was 17.5%.
The figure for `CN(N=Nc1nc[nH]c1C(N)=O)C1CCCCC1` is 33.7%.
The figure for `COC(=O)[C@@]12C[C@@H](CC(=O)N3CCN(C(=O)c4ccco4)CC3)C(=O)N(Cc3ccccc3)C1=CCC(C)(C)C2` is 11.2%; for `COc1ccc(OC)c2sc(N(CCCN(C)C)C(=O)CCS(=O)(=O)c3ccccc3)nc12` it is 7.78%; for `Cc1cc(C)c(C(=O)/C=C/c2cccc3ccccc23)c(=O)[nH]1` it is 44.8%.
Consider `Cc1cc(C)n(-c2nc(NCCN(C)C)c3c4c(sc3n2)CCCC4)n1`, for which the “activity change, negative = cytotoxicity” value was -16.8%.
To `CC(C)C(=O)N1CCN(c2ccc(NC(=O)c3ccc([N+](=O)[O-])o3)cc2Cl)CC1` belongs 43.7%; to `O=C(N/N=C/c1c[nH]c2ccccc12)c1[nH]c2ccc(Br)cc2c1-c1ccccc1`, 1.25%.
The figure for `COc1cc(NC(=O)c2ccc([N+](=O)[O-])o2)ccc1NC(=O)c1ccco1` is -29.8%.
To `COCCN(CC(=O)NC1CCCCC1)C(=O)/C=C/C(=O)c1ccc(OC)cc1O` belongs -4.8%.
On to `CCCCCc1c(-c2ccccc2OC)ncn1CCc1ccccc1OC`, for which the “activity change, negative = cytotoxicity” value is -12.4%.
The figure for `COc1ccc(/C=C2\CN(Cc3ccccc3)C/C(=C\c3ccc(OC)c(O)c3)C2=O)cc1O` is -2.54%; for `COc1cccc2c1C(=O)c1c(O)c3c(c(O)c1C2=O)C[C@](O)(C(C)=O)C[C@H]3O[C@@H]1C[C@@H](N)[C@@H](O)[C@@H](C)O1` it is 34.6%; for `COc1ccc([N+](=O)[O-])c(S(=O)(=O)c2ccccc2)n1` it is 18.1% [at 16 µM].
To `BrC(=C\c1ccccc1)/C=N/n1cnnc1` belongs 26.4%.
For the molecule `O=[N+]([O-])c1cc2c(ccc3occc32)o1`, the “activity change, negative = cytotoxicity” value is 58.9%.
The figure for `C=CCC[C@@H](Cc1ccc(F)cc1)C(=O)OC[C@@H](Cc1c[nH]c2ccccc12)NC(=O)[C@H](CC=C)CC(=O)N(CCO)Cc1ccccc1` is -5.52%; for `CC(/C=C1\SC(=O)N(CC(=O)Nc2ccc(O)cc2)C1=O)=C\c1ccccc1` it is 26.6%.
To `CC[C@]1(O)C[C@@H]2CN(CCc3c([nH]c4ccccc34)[C@@](C(=O)OC)(c3cc4c(cc3OC)N(C)[C@H]3[C@@](O)(C(=O)OC)[C@H](OC(C)=O)[C@]5(CC)C=CCN6CC[C@]43[C@@H]65)C2)C1` belongs 4.97%; to `CN1CC(=O)N2C(c3ccc(Cl)cc3)c3[nH]c4ccccc4c3C[C@H]2C1=O` (stereo not given in full), -13.7%.
